# From PubChem BioAssay
# An excerpt weighted towards active compounds, which were near 7.6% of everything screened.
# BRCA1 expr up: activators of BRCA1 expression. MCF7-BRCA1-FFLuc reporter, luminescence, 48 h; response scale: scaled: vehicle 0%, 10 µM genistein 100%. Potency, µM (highest dose often 46.1 µM), for the others: at the highest dose activation, hits mostly activators. 380,000 compounds, 1.1% hits. AID 624202; note: potency is the fitted concentration of half-maximal effect; nearly all actives have a fitted effect of over 80% in size
#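 MCF7-BRCA1-FFLuc cells, 2000/well in phenol-red-free MEM, attached 2 h then treated 48 h at 37 C. Luciferase luminescence read 15 min after reagent; normalized to genistein maximum activation (10microM) and DMSO, concentration-response fitted.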
# Gal4-VP16 FLuc: counter-screen for ROR gamma inhibitors: Gal4-VP16 reporter; Potency, µM (highest dose often 53.6 µM), for inactives: at the highest dose activity, negative = inhibition, hits mostly inhibitors; Drosophila S2 Gal4-VP16 UAS-luciferase, luminescence, 20 h; 310,000 compounds, 3.5% hits;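 note: Gal4-VP16 expression switched on by copper sulfate through the metallothionein promoter; potency is the fitted concentration of half-maximal effect; % is set by controls: 0 for no effect and ±100 for the full control effect; nearly all actives have a fitted effect of over 50% in size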
# Giardia killer: kills Giardia lamblia; Giardia lamblia trophozoite viability; activity change, % at 7.66 µM, hits read low; 340,000 compounds, 0.15% hits; AID 540267; in the data active = activity change below about -80%; inconclusive = between about -30% and that limit;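 note: parasites exposed to compound for two days anaerobically before the ATP read; % is set by controls: 0 for no effect and ±100 for the full control effect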
#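 Anaerobic 48 hrs incubation at 37 deg C of 100 trophozoites/well with test compounds; ATPLite 1-Step luminescence, 15-30 min RT, reports cellular ATP as viability.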
# ELG1 repair inh: inhibitors of ELG1-dependent DNA repair in HEK293T cells; HEK293T ELG1-luciferase reporter, luminescence, 16 h; DNA damage induced by 5-fluorouridine; Potency, µM (doses to about 46.1 µM), for inactives: at the highest dose activity change, negative = inhibition, most hits filed as inhibitors; 330,000 compounds, 2.3% hits; AID 504467; note: potency is the fitted concentration of half-maximal effect; % is set by controls: 0 for no effect and ±100 for the full control effect; nearly all actives have a fitted effect of over 55% in size
#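 Cells (2,000 per well) received 5-fluorouridine plus test compound or DMSO and were incubated 16 hr at 37 °C, 5% CO2. Luciferase activity was read by luminescence 30 min after ONE-Glo addition; signal suppression marked inhibition of damage-induced ELG1 function.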
# RORgamma inh: blocks mouse ROR gamma transcriptional activity; Drosophila S2 Gal4-RORgamma UAS-luciferase reporter, 20 h; Potency, µM (doses to about 53.6 µM), without a hit: at the highest dose activity change, negative = inhibition, hits mostly inhibitors; 310,000 compounds, 5.4% hits; AID 2551; note: potency is the fitted concentration of half-maximal effect; % is set by controls: 0 for no effect and ±100 for the full control effect; nearly all actives have a fitted effect of over 60% in size
# Target sequence (P51450 whole entry, looked up, the tested form may be a part): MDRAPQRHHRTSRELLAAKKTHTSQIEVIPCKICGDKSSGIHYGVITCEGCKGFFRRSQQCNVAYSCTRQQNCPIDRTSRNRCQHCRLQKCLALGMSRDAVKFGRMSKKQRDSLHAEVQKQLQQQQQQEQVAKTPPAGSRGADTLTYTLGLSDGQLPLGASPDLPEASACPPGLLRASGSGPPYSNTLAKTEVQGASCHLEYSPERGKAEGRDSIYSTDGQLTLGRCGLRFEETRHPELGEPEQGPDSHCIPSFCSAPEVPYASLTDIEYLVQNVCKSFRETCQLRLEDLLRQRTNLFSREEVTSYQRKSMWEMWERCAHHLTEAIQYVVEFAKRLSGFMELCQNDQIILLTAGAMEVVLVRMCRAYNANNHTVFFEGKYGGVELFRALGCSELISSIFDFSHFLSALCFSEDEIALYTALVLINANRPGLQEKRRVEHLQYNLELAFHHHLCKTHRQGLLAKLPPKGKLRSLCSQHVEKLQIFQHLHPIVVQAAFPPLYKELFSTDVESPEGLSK
#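 Drosophila Schneider cells stably carrying a metallothionein-driven Gal4 DBD–ROR gamma fusion and a UAS-Photinus luciferase reporter were exposed to compound for 1 hr, then induced with copper sulfate (700 uM final) for 20 hr at ambient temperature before luminescence reading.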
# p53 reactivation: restores transcriptional activity of mutant p53 | H1299 p53-A138V BP100-luciferase reporter, luminescence, 24 h | Potency, µM (titrated, usually from 92.2 µM), for inactives: at the highest dose activity change, positive = activation, most hits filed as activators | 320,000 compounds, 0.063% hits | AID 504706; note: potency is the fitted concentration of half-maximal effect; % of control where 0% means no effect; nearly all actives have a fitted effect of over 45% in size
#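 p53-null H1299 cells stably carrying temperature-sensitive p53-A138V and a BP100-luciferase reporter were pinned with compounds (4-point, 1:5 series) and held 24 hrs at 37 deg C. Luminescence was read 10 min after detection reagent.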
# The depositor's hits bear a star; ? = inconclusive; nt = no result given; [ ] = another dose, or the depositor's remark. Unless noted, calls come from the whole dose curve; as a rule, active = well fitted curve in the direction sought with a large enough effect; inconclusive = small, poorly fitted or top-dose-only effect, or another doubt; inactive = no such curve, though single readings can be large; an effect the other way counts as inactive or inconclusive.
SMILES,BRCA1 expr up,Gal4-VP16 FLuc,Giardia killer,ELG1 repair inh,RORgamma inh,p53 reactivation
COc1ccc(/C=C/C(=O)NC(=S)N2CCN(c3ccccc3OC)CC2)cc1,4µM*,-1%,10,?,2%,18%
COCCOC(=O)C1=C(C)NC(=O)NC1/C=C/c1ccccc1 (centres undefined),13%,5%,4,-6%,21%,-16%
COc1cccc(/C=N/NC(=O)c2cnccn2)c1OC,-2%,-15%,0,17%,9%,8%
Clc1ccc(OCCn2cnc3ccccc32)cc1,65%,10%,-14,-2%,4µM*,5%
Cc1cc(Br)ccc1NC(=O)CNC(=O)CSc1nccn1C,-4%,nt,15,20%,nt,5%
O=C(NC1CC1)c1ccc(-c2cnc3cccnn23)cc1,7.9µM*,nt,nt,nt,nt,nt
CSc1ccc(/C=C/C(=O)OCC(=O)N(C)CCC#N)cc1,-8%,27%,-7,-7%,20%,-1%
Cn1ccc2c(-c3ccc(C(F)(F)F)cc3)cc3c(c21)C1CCC3C1 (centres undefined),-3%,nt,nt,nt,nt,nt
C/C(=N\NC(=O)c1cccc(N/N=C(\C)c2ccco2)c1)c1ccco1,90%,-4%,-9,?,2%,15%
CCOC(=O)C1C(C(=O)OC)=C(C2=CCCCC2)c2ccccc2N1S(=O)(=O)C(F)(F)F (centres undefined),5%,-9%,0,18µM*,27%,-6%
Cc1c(/C=C/C(=O)c2ccc(C(C)C)cc2)cnn1C,11µM*,?,-2,?,28%,-8%
COc1cccc(C(C)NC(=O)Nc2cccc(C(F)(F)F)c2)c1 (centres undefined),-28%,35µM*,12,-4%,?,4%
Cn1cc(C(=O)N/N=C/c2cc(Br)cs2)c2ccccc21,nt,-1%,nt,1%,-18%,4%
Cc1sc2ccccc2c1CNC[C@H]1O[C@@H](n2cnc(C(N)=O)n2)[C@H](O)[C@@H]1O,-19%,nt,7,nt,nt,nt
Cn1c(=N)n(CC(=O)c2ccc(Br)cc2)c2ccccc21,-62%,nt,-5,nt,nt,nt
CC1CC(C)CN(S(=O)(=O)c2ccc(C(=O)Nc3nnc(-c4cccs4)o3)cc2)C1 (centres undefined),-90%,0.5µM*,6,5.8µM*,0.25µM*,?
Cc1ccccc1C(=O)OCCCN=C1NS(=O)(=O)c2ccccc21,-9%,6%,-18,-7%,-30%,-10%
CCn1c(C(=O)N2CCC(C(=O)NCc3ccc(OC)cc3)CC2)cc2sccc21,-6%,10%,-19,-19%,?,-2%
Cc1ccc(SC(=O)c2c([N+](=O)[O-])c(C)nn2C)cc1,-26%,3.5µM*,-11,-1%,4µM*,0%
Cc1cccc(N2C(=O)c3cccc4c(N)ccc(c34)C2=O)c1,-6%,-19%,-2,-9%,0%,-5%
CC(O/N=C\c1ccccc1O)C(=O)Nc1ccccc1C(=O)N1CCOCC1 (centres undefined),-3%,-20%,-16,-5%,8%,4%
CCNc1nc(CSc2ccccc2)nc2sc(C)c(C)c12,-88%,5µM*,-21,-9%,5.6µM*,-16%
Cc1cc(N2CCC(C)CC2)nc(-n2nc(C)cc2C)n1,-28%,1.3µM*,-7,?,0.4µM*,-13%
CS(=O)(=O)c1nc(-c2cccs2)cc(C(F)(F)F)n1,nt,4.5µM*,nt,?,2µM*,-31%
CCCN=C1N(CC)C[C@@H]2[C@@H]3C(=O)N(C)C(=O)[C@@H]3[C@](Cc3ccccc3)(C(=O)OC)N12,13%,nt,0,23%,nt,0%
SMILES,BRCA1 expr up,Gal4-VP16 FLuc,Giardia killer,ELG1 repair inh,RORgamma inh,p53 reactivation
COc1cc(CNc2ncnc3c2[nH]c2ccc(C)cc23)cc(OC)c1,-38%,-10%,-17,21µM*,?,-6%
Clc1cccc(CNc2ccn3nc(-c4cccs4)cc3n2)c1,8.9µM*,nt,nt,nt,nt,nt
CC(=O)Cc1nsc(Nc2ccc(F)cc2)n1,?,20%,-1,?,39%,22%
Cc1cc(NC(=O)NC(=O)c2cccc(OC(F)(F)C(F)F)c2)n[nH]1,71%,7%,-7,?,?,15%
O=S(=O)(Nc1cccc2cccnc12)c1cccs1,-70%,nt,-13,nt,nt,nt
CC(=O)NNS(=O)(=O)c1ccccc1[N+](=O)[O-],6%,4%,3,17%,1%,10%
C=C1C(=O)OC2C=C(CO)C3OC3C3OC3(C)CC(OC(=O)/C(=C/C)COC(C)=O)C12 (centres undefined),-87%,nt,4,nt,nt,nt
O=[N+]([O-])c1ccc(/C=[N+](\[O-])[C@@H]2CCCC[C@@H]2/[N+]([O-])=C/c2ccc([N+](=O)[O-])o2)o1,-93%,?,-82*,?,-72%,-12%
O=C(CCl)Nc1ccc(N2CCCCCC2)cc1,-53%,?,-16,18%,?,-12%
O=S(=O)(Nc1ccc2nc(-c3ccc(Br)o3)[nH]c2c1)c1ccccc1,nt,1%,nt,?,?,23%
O=C(c1cccc(Cl)c1)N1CCC2(CC1)NCCc1[nH]cnc12,-3%,2%,-5,9%,-19%,3%
CC(=O)c1cccc(-c2cnc3c(NC=O)cc(-c4ccccc4F)cn23)c1,-64%,nt,nt,nt,nt,nt
Cc1nc2cc(NC(=O)CCS(=O)(=O)c3ccccc3)ccc2s1,?,?,14,?,16µM*,32µM*
COC(=O)c1sc(NC(=O)COc2cccnc2[N+](=O)[O-])c(C(=O)OC)c1C,-10%,nt,-82*,-20%,nt,7%
S=C(NCc1ccco1)N/N=C/c1ccncc1,-19%,?,-8,5%,16µM*,0%
S=C(Nc1ccccc1)c1nc2ccccc2s1,15%,0.71µM*,-9,?,1.1µM*,?
